Source: PubChem BioAssay (NMMLSC)
This is a sample that favours compounds with a hit; in the whole collection about 2.2% have one here.
VLA-4 inh – inhibition in a human VLA-4 binding assay. actives 0.2% (n = 330,000). AID 2557. inhibition, % (about 7 µM as worked out from the volumes in the protocol). VLA-4 expressing cells, ligand binding flow cytometry. P13612; in the data active = inhibition above about 50%
MEKK2 WT-MEK5 – raises or lowers MEK5 binding to wildtype human MEKK2 PB1 domain | bead flow cytometry, Alexa488-MEK5 binding to MEKK2 WT; actives lie on both sides | actives 1.1% (n = 290,000) | binding response (% of control), % at 10 µM | AID 1531 | Q9Y2U5; in the data active = binding response below about 67% or above about 130%
MEKK2mut PB1 HTS – signal of MEK5 binding to mutant human MEKK2 PB1 domain. actives 0.35% (n = 290,000). bead flow cytometry, Alexa488-MEK5 binding to MEKK2 mutant. percent response, % at 10 µM; in the data active = percent response above about 24%, passing the limit was not always enough
MEKK3 PB1 HTS – modulators (inhibitors or enhancers) of MEK5 binding to human MEKK3 PB1 domain; Q99759; bead-based flow cytometry, Alexa488-MEK5 binding to MEKK3; actives lie on both sides; 0 = blocked by unlabeled MEK5, 100 = vehicle; binding response (% of control), % at 10 µM; actives 1.4% (n = 290,000);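 active = binding response more than 3 SD above or below the average of its plate-row segment, actives on both sides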;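 note: Alexa488 bead fluorescence after subtracting the streptavidin-only scavenger bead signal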
Target sequence (Q99759 whole entry, looked up, the tested form may be a part): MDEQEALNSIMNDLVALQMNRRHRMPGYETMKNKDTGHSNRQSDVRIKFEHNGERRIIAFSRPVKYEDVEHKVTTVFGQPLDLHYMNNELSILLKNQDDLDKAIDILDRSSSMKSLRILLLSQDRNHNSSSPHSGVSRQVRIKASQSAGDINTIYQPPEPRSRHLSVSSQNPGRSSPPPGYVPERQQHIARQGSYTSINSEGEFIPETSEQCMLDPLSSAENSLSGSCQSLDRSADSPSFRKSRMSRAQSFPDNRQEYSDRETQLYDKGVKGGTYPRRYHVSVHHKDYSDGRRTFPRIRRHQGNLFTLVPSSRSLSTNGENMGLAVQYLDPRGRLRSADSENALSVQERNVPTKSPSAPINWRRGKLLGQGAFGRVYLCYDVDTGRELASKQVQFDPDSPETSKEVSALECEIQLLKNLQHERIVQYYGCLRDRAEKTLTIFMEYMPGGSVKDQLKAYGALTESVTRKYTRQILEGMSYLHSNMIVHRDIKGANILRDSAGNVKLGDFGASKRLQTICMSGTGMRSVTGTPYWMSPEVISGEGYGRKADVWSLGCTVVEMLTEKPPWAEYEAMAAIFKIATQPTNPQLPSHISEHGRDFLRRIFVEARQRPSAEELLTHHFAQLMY
MEKK2wt confirm – raises or lowers MEK5 binding to wildtype human MEKK2, retest | shares compounds with MEKK3 PB1 HTS | bead flow cytometry, Alexa488-MEK5 binding to MEKK2 WT; actives lie on both sides | binding response (% of control), % at 10 µM | actives 2.4% (n = 5,900); in the data active = binding response below about 16% or above about 210%; inactive = in between
MEKK2mut confirm – signal of MEK5 binding to mutant human MEKK2, retest; bead flow cytometry, Alexa488-MEK5 binding to MEKK2 mutant; percent response, % at 10 µM; actives 2% (n = 5,900); shares compounds with MEKK3 PB1 HTS; in the data active = percent response mostly above about 71%, no sharp cut-off; inactive = mostly below about 38%;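 note: higher means compound restores mutant binding toward wildtype level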
MEKK3 confirm – confirmation of inhibitors of MEK5 binding to human MEKK3; shares compounds with MEKK3 PB1 HTS; bead flow cytometry, Alexa488-MEK5 binding to MEKK3; stronger effect = lower value; binding response (% of control), % at 10 µM; actives 1.8% (n = 5,900); AID 1894;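 active = binding response below 72% of control, or above a set upper limit, though filed actives all read lower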;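 note: 100% = DMSO only wells and 0% = binding blocked by excess unlabeled MEK5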
* hit, by the source's call; i = inactive; x = not tested or not shown; ! = not active in a repeat; [ ] = dose if it differs, or a comment.

SMILES	VLA-4 inh	MEKK2 WT-MEK5	MEKK2mut PB1 HTS	MEKK3 PB1 HTS	MEKK2wt confirm	MEKK2mut confirm	MEKK3 confirm
COc1ccc(OCC(=O)NNC(=O)c2ccc3c(=O)n4c(nc3c2)CCC4)cc1	-14	94	-7	93	x	x	x
COC(=O)c1cc(OC)c(OC)cc1NC(=O)Cc1cccs1	-4	7.0*[inhibitor]	-46	5.0*[inhibitor]	99	-3	98
C=CCNC(=O)CN(c1ccc(OC)cc1OC)S(C)(=O)=O	8	123	7	127*	98	-2	100
c1ccc2c(C3CCO3)cccc2c1 (configuration not stated)	-10	x	x	x	x	x	x
COc1cc2c3nnc(-c4ccc(F)cc4)c-3cn(Cc3cccc(F)c3)c2cc1OC	i	53	-3	39*[inhibitor]	88	-8	73
N#Cc1sc2nc(-c3ccccc3)cc(-c3ccco3)c2c1N	-44	89	-1	95	x	x	x
O=[N+]([O-])c1ccccc1N/N=C/c1c[nH]c2ccccc12	-5	111	4	110	x	x	x
CCOc1ccc(/C=C/C(=O)NCc2ccccc2)cc1	26	108	0	137*	109	11	109
Cc1cccc(-c2oc3ccc(-c4ccc5c(c4)OCO5)cc3c2/C=C/c2ccc(N)cc2)c1	20	101	7	101	x	x	x
CCC12CN3CCN(CC(C3)/C1=N\NC(=O)Nc1ccccc1)C2	-1	108	1	129*	103	5	103
OCC1(Cc2ccccc2)CCN(Cc2cnn(-c3ccccc3F)c2)CC1	1	520*	362*	107	110	0	102
Nc1cc(S(=O)(=O)Nc2ccccc2Cl)ccc1N1CCOCC1	8	98	-2	103	x	x	x
O=C1c2ccccc2S(=O)(=O)N1CC(O)Cn1ccc2ccccc21 (configuration not stated)	1	31*	81*	97	87	-3	100
CC(=O)c1cccc(NC2c3ccccc3C(=O)N2Cc2ccco2)c1 (configuration not stated)	7	119	30	134*	93	-3	93
Cc1ccc(OCC(O)CNS(=O)(=O)c2ccccc2C(=O)O)cc1 (configuration not stated)	-5	90	-4	71*[inhibitor]	100	2	102
CC(Sc1nnc(COc2ccc3ccccc3c2)n1C)C(=O)O (configuration not stated)	-6	97	1	102	x	x	x
CC(Nc1nc(N2CCCCC2)nc2ccccc12)c1ccccc1 (configuration not stated)	5	210*	34	108	140	18	109
CCOc1cc(CNCCSc2nnnn2C)cc(Br)c1OCc1ccccc1F	5	136*	11	106	135	17	108
Cc1cccc(C)c1OCC(O)CN1CCC(CN2C(=O)c3cccc4cccc(c34)C2=O)CC1 (configuration not stated)	4	150*	20	97	134	48	104
Cc1ccc(NC(=O)COC(=O)c2ccc([N+](=O)[O-])o2)cc1S(=O)(=O)N1CCCCCC1	23	90	-1	85	x	x	x
CC(C)n1cc(CN2CCC(C(=O)Nc3cccc(-c4cccc(Cl)c4)c3)CC2)cn1	9	183*	34*	107	203	73*	117
Clc1ccccc1CN1CCN(/N=C/C=C/c2ccco2)CC1	13	106	4	102	x	x	x
CCOC(=O)N1CCN(Cc2nc3cc(NC(=O)c4cccs4)ccc3n2CC)CC1	-9	105	6	102	x	x	x
Nc1ccc(S(=O)(=O)Nc2nccc(/C=C/c3ccccc3F)n2)cc1	1	116	0	134*	95	-3	97
CN(C(=O)COC(=O)c1ccc2c(c1)OCO2)C1CCCCC1	14	x	x	x	x	x	x
SMILES	VLA-4 inh	MEKK2 WT-MEK5	MEKK2mut PB1 HTS	MEKK3 PB1 HTS	MEKK2wt confirm	MEKK2mut confirm	MEKK3 confirm
O=C(Nc1ccccc1)c1cccc(S(=O)(=O)Nc2ccccn2)c1	-8	91	-1	75*[inhibitor]	105	1	99
Oc1ccc2ccc3[nH]cnc3c2c1	-24	45*[inhibitor]	5	39*[inhibitor]	95	-3	99
CCN1CCN(C(=S)Nc2cccc(Cl)c2)CC1	-2	99	-7	100	x	x	x
O=[N+]([O-])c1cccc(-c2nn(-c3ccccc3)cc2CO)c1	-13	100	6	103	x	x	x
CN(Cc1ccccc1)c1ccc([N+](=O)[O-])cc1C(=O)O	-2	96	-6	105	x	x	x
CC(C)(C)c1cc(C(=O)Nc2ccc(F)cc2)n(Cc2ccc(F)cc2)n1	16	97	-3	91	x	x	x
CC1CCN(C(=O)CN2c3cccc4cccc(c34)S2(=O)=O)CC1	-6	x	x	x	x	x	x
O=Cc1cnc(N2CCN(Cc3ccccc3)CC2)s1	-1	70	-45	68*[inhibitor]	117	12	101
CCOc1ccc(N2CC(C(=O)NCCCN3CCOCC3)CC2=O)cc1 (configuration not stated)	-3	3.0*[inhibitor]	-21	2.0*[inhibitor]	102	7	105
CC(CN1CCOCC1)C(=O)O (configuration not stated)	11	127	11	126*	97	-2	101
CN(C)CCCN(C(=O)CCc1ccccc1)c1nc2c(F)cccc2s1	28	118	-1	98	x	x	x
O=C(NCc1cn(-c2ccccc2)nc1-c1ccccc1)c1ccc([N+](=O)[O-])cc1	10	122	2	131*	99	-2	95
CCC(C)[C@H](NC(=O)C1(c2ccccc2)CCN(C(=O)OC(C)(C)C)CC1)C(=O)N[C@@H](C(=O)O)c1ccccc1 (some centres not stated)	6	96	-4	94	x	x	x
Cc1ccc(C(=O)N2CCN(c3ncccn3)CC2)cc1NC1=NC2CS(=O)(=O)CC2S1 (configuration not stated)	-2	101	0	101	x	x	x
NC(=O)C[n+]1cccc(CNC(=O)c2ccc(OC(F)F)cc2)c1	-1	112	1	114	x	x	x
O=C(Cc1ccc2ccccc2c1)Nc1ccccc1Br	-3	99	2	93	x	x	x
CC(=O)c1ccc(NC(=S)NNC(=O)c2ccccc2[N+](=O)[O-])cc1	5	102	-2	101	x	x	x
COc1cccc(CNc2cc(C)ccn2)c1O	-4	100	27*	100	97	-10	98
Cc1cc(C(=O)N2CCCc3ccccc32)ccc1[N+](=O)[O-]	0	108	3	101	x	x	x
Cc1ccc(-n2c(N)c(S(=O)(=O)c3ccccc3)c3nc4ccccc4nc32)cc1	-8	95	-5	101	x	x	x
O=C(/C=C/N1CCN(Cc2ccccc2)CC1)C(F)(F)F	-6	69	-15	62*[inhibitor]	102	1	103
